Source: PubChem BioAssay (National Center for Advancing Translational Sciences (NCATS))
APEX1 inh: blocks human APE1 abasic DNA cleavage. recombinant APE1, TAMRA/BHQ-2 abasic DNA cleavage fluorescence. Potency, µM (titrated, usually from 65.8 µM), without a hit: top-dose activity change, negative = inhibition, usual class: inhibitors. hit rate 0.35% among 350,000. AID 2517;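 further: plate controls were vehicle for no effect and reference inhibitor for full effect; nearly all actives have a fitted effect of over 55% in size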
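Readout is kinetic fluorescence (ex 525, em 598 nm) from cleavage of 50 nM TAMRA/BHQ-2 THF abasic duplex by 0.75 nM APE1, compound added 15 min beforehand at RT.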
TDP1 inh: inhibitors of human tyrosyl-DNA phosphodiesterase TDP1. Q9NUW8. recombinant TDP1, AlphaScreen DNA substrate cleavage. Potency, µM (doses to about 130 µM), for inactives: at the highest dose activity change, negative = inhibition, actives largely listed as inhibitors. hit rate 0.28% among 350,000; further: nearly all actives have a fitted effect of over 40% in size
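Compounds were preincubated with Tdp1 (1 nM final) for 15 min at room temperature before substrate (15 nM final) started a 5 min reaction; beads (10 ug/ml final) were then added for 10 min before AlphaScreen detection.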
RECQ1 helicase: blocks DNA unwinding by human RECQ1. Potency, µM (top dose mostly 57.3 µM), without a hit: at the highest dose activity, negative = inhibition, most hits filed as inhibitors. RECQ1 DNA unwinding, red fluorescence kinetic read. P46063. hit rate 0.54% among 240,000;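 further: plate controls were vehicle for no effect and no enzyme for full effect; nearly all actives have a fitted effect of over 30% in size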
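RECQ1T1 50 nM; forked duplex (20 bp + 30-nt ss tails) 200 nM, ATP 2 mM final; pH 8.0, 2 mM MgCl2, 2.5 ug/ml poly(dI-dC); 15 min compound preincubation; discontinuous kinetic read over 2 h at RT.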
GCN5L2 inh: inhibitors of human GCN5L2 histone acetyltransferase. Q92830. GCN5L2 HAT assay, ThioGlo1 CoA-SH fluorescence. Potency, µM (doses to about 58.9 µM), inactives show at the top dose activity change, negative = inhibition, most hits filed as inhibitors. hit rate 0.21% among 390,000
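Enzyme at 20nM final was mixed with library compounds for 15 min at room temperature. Peptide H3(1-25) at 75uM, acetyl-CoA at 70uM and ThioGlo1 at 50uM were then added. Plates were read immediately and after 20 min (Ex340nm/Em540nm).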
RGS4 inhibitor: inhibitors of human regulator of G protein signaling 4. Transcreener GDP fluorescence polarization, RGS4-accelerated GTP hydrolysis. P49798. Potency, µM (top dose mostly 114 µM), for inactives: top-dose activity change, negative = inhibition, actives largely listed as inhibitors. hit rate 0.039% among 390,000; further: nearly all actives have a fitted effect of over 75% in size
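MLSMR compounds (23 nl, pin-transferred) preincubated 10 min at room temperature with a 500nM (2x) first reagent, then RGS4 at 900nM (2x) plus Transcreener GDP mix added; fluorescence polarization (620/688 nm) read before and after 90 min at 30 °C.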
BLM helicase inh: inhibitors of human Bloom syndrome helicase BLM; recombinant BLM DNA unwinding, fluorescence dequenching; Potency, µM (series often up to 56.1 µM), for inactives: at the top dose activity change, negative = inhibition, hits mostly inhibitors; hit rate 0.2% among 350,000;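 further: plate controls were vehicle for no effect and no enzyme for full effect; nearly all actives have a fitted effect of over 35% in size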
Target sequence (P54132 whole entry, looked up): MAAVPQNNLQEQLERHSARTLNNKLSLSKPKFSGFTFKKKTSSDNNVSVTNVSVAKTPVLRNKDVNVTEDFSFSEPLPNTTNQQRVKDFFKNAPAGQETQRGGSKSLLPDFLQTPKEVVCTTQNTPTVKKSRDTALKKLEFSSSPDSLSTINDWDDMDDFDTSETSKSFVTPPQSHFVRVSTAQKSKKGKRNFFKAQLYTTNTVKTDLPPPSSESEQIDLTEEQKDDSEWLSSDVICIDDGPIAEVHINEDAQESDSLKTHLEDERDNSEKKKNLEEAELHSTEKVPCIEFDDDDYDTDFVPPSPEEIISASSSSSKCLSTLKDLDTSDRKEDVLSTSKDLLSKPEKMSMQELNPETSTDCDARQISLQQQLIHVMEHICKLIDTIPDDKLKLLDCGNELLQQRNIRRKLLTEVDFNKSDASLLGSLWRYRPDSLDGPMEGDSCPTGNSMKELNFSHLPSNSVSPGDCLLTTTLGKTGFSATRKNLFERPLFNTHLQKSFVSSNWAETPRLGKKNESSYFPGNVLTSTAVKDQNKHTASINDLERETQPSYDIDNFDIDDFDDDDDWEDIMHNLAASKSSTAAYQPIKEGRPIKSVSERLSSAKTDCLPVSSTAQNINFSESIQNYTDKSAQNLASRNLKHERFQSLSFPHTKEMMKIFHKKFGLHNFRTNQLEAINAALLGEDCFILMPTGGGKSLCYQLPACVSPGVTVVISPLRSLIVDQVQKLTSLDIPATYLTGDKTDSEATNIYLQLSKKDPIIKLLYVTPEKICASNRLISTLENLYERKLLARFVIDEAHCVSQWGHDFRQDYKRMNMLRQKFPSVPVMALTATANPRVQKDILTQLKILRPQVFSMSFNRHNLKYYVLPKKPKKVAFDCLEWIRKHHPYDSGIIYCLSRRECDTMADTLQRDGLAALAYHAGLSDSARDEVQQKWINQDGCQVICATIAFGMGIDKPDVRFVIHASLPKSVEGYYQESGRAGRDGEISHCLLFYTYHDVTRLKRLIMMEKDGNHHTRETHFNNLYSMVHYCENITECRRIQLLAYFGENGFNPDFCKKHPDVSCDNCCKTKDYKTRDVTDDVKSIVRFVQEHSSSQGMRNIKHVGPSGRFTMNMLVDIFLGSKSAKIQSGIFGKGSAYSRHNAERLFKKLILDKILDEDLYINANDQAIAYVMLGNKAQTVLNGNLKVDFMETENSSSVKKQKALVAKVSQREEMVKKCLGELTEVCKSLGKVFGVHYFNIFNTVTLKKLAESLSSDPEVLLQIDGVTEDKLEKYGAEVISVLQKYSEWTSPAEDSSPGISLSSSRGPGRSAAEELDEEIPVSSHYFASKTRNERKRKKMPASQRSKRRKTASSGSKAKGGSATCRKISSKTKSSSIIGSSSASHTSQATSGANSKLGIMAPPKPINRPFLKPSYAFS
Active calls of the source: *; i = inactive; ? = inconclusive; . = no result given; ! = not confirmed by another sample; [ ] = remark or other dose. The list is not random: actives were taken first. Their share in the collection is about 0.87%. The call rests on the fitted dose curve; in most records, active means well fitted curve in the direction sought with a large enough effect; inconclusive means small, poorly fitted or top-dose-only effect, or another doubt; inactive means no such curve, though single readings can be large; an effect the other way counts as inactive or inconclusive. Unless noted, on the % scale 0 is the no-effect control and ±100 the full control effect; potency means the concentration at half of the fitted maximal effect.

SMILES	APEX1 inh	TDP1 inh	RECQ1 helicase	GCN5L2 inh	RGS4 inhibitor	BLM helicase inh
CCc1cccc2cc(C(O)CNC(C)(C)C)oc12 (stereo not drawn)	19%	6%	10%	1%	.	1%
O=C(Nc1nc(-c2ccccn2)cs1)Nc1ccc(F)cc1F	24%	9%	.	-11%	?	-8%
O=C(Cn1cc(CN(Cc2ccccc2)Cc2ccccc2)nn1)Nc1cc(C(F)(F)F)ccc1Cl	.	1%	.	.	.	.
CCC(=O)Nc1ccc(C(=O)COC(=O)c2nc3nccc(C)n3n2)cc1	?	16µM*	.	?	-32%	.
CCOc1c2ccc(C(=O)NCc3ccco3)cc2nn1CCOC	-1%	5%	-13%	28µM*	-7%	-4%
CCc1c(C)c2cc(Cl)c(O)c(CN(C)C)c2oc1=O	7%	2%	i	28µM*	13%	-2%
Cc1ccc(-c2csc3n[nH]c(=S)n23)cc1	-1%	-1%	-10%	25µM*	?	-1%
CN(CC(=O)Nc1cccc(F)c1)C(=O)c1cccc(-n2cccc2)c1	3.4µM*	.	.	?	-22%	.
CC1(C)CC2CC(C)(CN2C(=O)COC(=O)c2ccc(O)cc2O)C1 (stereo not drawn)	11µM*	7.9µM*	.	1%	3%	.
O=C(O)c1ccccc1NS(=O)(=O)c1cccc(C(F)(F)F)c1	3%	3%	4%	-15%	-16%	0%
CCOc1ccccc1-c1c2cc(O)c(=O)cc-2oc2cc(O)c(O)cc12	-2%	3%	-5%	1%	?	10µM*
CC(C)=CCC/C(C)=C/COc1c2ccoc2cc2oc(=O)ccc12	.	.	.	.	14%	.
COc1ccc(OC)c(-c2nnc3n2N=C(c2ccc(OC)c(O[C@H]4CCOC4)c2)CS3)c1	-5%	.	.	.	.	.
Cc1ccnc2nc(C(=O)OCC(=O)c3ccc(NC(=O)CC(C)C)cc3)nn12	-12%	-4%	.	-9%	-10%	.
Cc1ccccc1C(=O)NCC(=O)OC(C(=O)Nc1cc(C(F)(F)F)ccc1Cl)c1ccccc1 (stereo not drawn)	.	-3%	.	.	.	.
Nc1c(C(=O)Nc2ccc(Br)cc2)sc2nc(-c3ccncc3)ccc12	.	22µM*	.	-8%	?	-4%
CC(=O)N[C@H]1CSSC[C@@H](C(=O)N2CCC[C@H]2C(=O)N2CCC[C@H]2C(=O)N[C@@H](CCCCN)C(=O)N[C@@H](CC(=O)O)C(N)=O)NC(=O)CNC(=O)[C@H](Cc2c[nH]c3ccccc23)NC(=O)[C@H](CCCNC(=N)N)NC(=O)[C@@H](Cc2ccc3ccccc3c2)NC(=O)[C@H](Cc2cnc[nH]2)NC(=O)[C@H](CCC(=O)O)NC1=O	-9%	17%	-2%	-2%	.	4%
CCCCCCCc1cc2c(cn1)=C(OC)C(C)(OC(C)=O)C(=O)C=2Cl (stereo not drawn)	-2%	6%	-3%	.	.	0%
Cc1cc(O)c(-c2cc(O)c(C)cc2O)cc1O	-4%	8%	i	16µM*	-143%	-4%
Cc1oc(-c2ccc(Cl)cc2)cc1-c1nn2c(-c3ccco3)nnc2s1	?	?	32µM*	-14%	.	-22%
CCCCC/C=C\C/C=C\CCCCCCCC(N)=O	?	-1%	-1%	2%	24µM*	-3%
Cc1nc2cnc(N3CCNCC3)nc2n(CCC#N)c1=O	0%	.	-6%	28µM*	.	-3%
O=C(Nc1cccc(Cl)c1)OCC#CCCl	1.6µM*	21%	28µM*	?	.	28µM*
COc1ccc(C)cc1Nc1nc(N)c2cc(OC)c(OC)cc2n1	2%	5%	.	-4%	2%	20µM*
CC(C)(C)OC(=O)Cc1nnc(-c2cc3ccccc3[nH]2)o1	.	0%	.	.	.	.
SMILES	APEX1 inh	TDP1 inh	RECQ1 helicase	GCN5L2 inh	RGS4 inhibitor	BLM helicase inh
CCOc1ccc(NC(=O)Nc2ccc3nsnc3c2)cc1	?	-2%	i	-1%	9%[11.4 µM]	-5%
CCOc1cc(/C=C(\C#N)C(=O)Nc2cccc(C(=O)O)c2)cc(Br)c1OC(=O)c1ccc(OC)cc1	-3%	-3%	.	25µM*	?	-24%
O=C1C2C3C=CC([C@@H]2C(=O)N1c1nccs1)C31CC1 (stereo partly drawn)	0%	2%	-5%	-6%	1%	1%
Cc1ccc(C(=O)N/N=C\c2ccc(Br)o2)o1	-3%	2%	-1%	2.5µM*	-27%	-1%
COc1cccc(C2c3c(ncn(-c4cccc(F)c4)c3=N)Oc3ccc4ccccc4c32)c1 (stereo not drawn)	.	4%	.	.	.	.
CC[C@H](NC(C)C)[C@H](O)c1ccc(O)c2[nH]c(=O)ccc12	-1%	1%	i	-12%	24µM*!	2%
Cc1ccc(NC(=O)C(c2ccc(Cl)cc2)N2CCCCC2)cc1 (stereo not drawn)	13%	4%	i	2.2µM*	1%	-12%
c1ccc(Nc2nc(NCc3ccco3)nc3nccnc23)cc1	.	50µM*	.	.	?	.
Cn1cncc1C#Cc1ccc2cc(C3(O)CCCCC3)oc(=O)c2c1	4%	56µM*	.	-6%	0%	.
Oc1c(Cl)ccc(Cl)c1Cl	0%	1%	-2%	.	.	.
CCOC(=O)C(C)Oc1cccc2c(=O)n(CC(=O)Nc3ccc4c(c3)OCCO4)ccc12 (stereo not drawn)	14%	-1%	-9%	-14%	?	-11%
N#Cc1no[n+]([O-])c1-c1ccccc1	11%	.	.	.	.	.
O=[N+]([O-])c1ccc(N2N=C(c3ccco3)CC2c2ccccc2)cc1 (stereo not drawn)	13%	4%	-8%	2µM*	-15%	-20%
O=c1[nH]c2ccc(S(=O)(=O)N3CCN(S(=O)(=O)c4c(F)cccc4F)CC3)cc2[nH]c1=O	.	45µM*	.	.	.	.
C=C(C)C(=O)Nc1cccc(C2=NOC3(C2)C[C@@H](C(N)=O)N(C(=O)c2cc([N+](=O)[O-])cc([N+](=O)[O-])c2)C3)c1 (stereo partly drawn)	7%	.	-21%	0%	3%	-2%
COC(=O)CCCC1=CC2=CC(=O)C(C)(OC(=O)C3CCCC3)C(=O)C2=CO1 (stereo not drawn)	2%	-1%	?	-1%	-50%	-1%
Cc1ccc2c(c1)N(CC(=O)NCCCc1ccccc1)C(=O)c1cccnc1O2	1%	.	.	40µM*	8%	-1%
COc1ccc(CCC(=O)Nc2ccc(C)c(S(=O)(=O)N(C)C)c2)cc1OC	19%	8%	-15%	-1%	-32%	0%
CC1CCCN(S(=O)(=O)c2ccc3c(c2)C(C)(C)C(=O)N3C)C1 (stereo not drawn)	2%	.	.	28µM*	4%	0%
NCCCC[C@H](NC(=O)[C@H](CS)NC(=O)[C@@H](N)Cc1cnc[nH]1)C(=O)N[C@@H](Cc1ccccc1)C(=O)N[C@@H](Cc1c[nH]c2ccccc12)C(=O)N[C@@H](Cc1c[nH]c2ccccc12)C(=O)O	-3%	21%	13%	2%	.	2%
NC1(C(=O)O)CCc2cc(P(=O)(O)O)ccc21 (stereo not drawn)	9%	-1%	-25%	-14%	38µM*	.
COc1cccc(CNc2ccc3nc(-c4ccc(N)cc4)c(OC)n3n2)c1	2%	15%	23%	-19%	38µM*!	-5%
